Measured values published in PubChem BioAssay AID652067 (The Scripps Research Institute Molecular Screening Center, 2013).
Screen size: about 370,000 compounds; about 5,400 (1.5%) were called active. The sample as a whole holds a higher share of actives than the screen did. A number with no mark means an inactive call.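 Rule for the calls: active = activation above the mean of all tested compounds plus 3 SD (cut at about 5.5% in these data); inactive = the rest.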

Tested on: DAF-12 nuclear receptor (Haemonchus contortus)
Assay: hcDAF-12 driven luciferase reporter activation – cell-based, luminescence, HEK293, lit1-tk-luc reporter, primary screen (AID 652067);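 note: 100% = response to 3 µM Δ7-dafachronic acid high control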
Details: HEK293 hcDAF-12 lit1-tk-luc reporter, at 6.8 µM, hits give high values, 0% DMSO, 100% Δ7-dafachronic acid

Compound | activation
CCOc1ccc(C2c3[nH]c4ccccc4c3CCN2Cc2cn(CC)nc2C)cc1 (configuration not stated) | 6.76% (active)
Nc1nonc1-n1nnc(C(=O)N/N=C/c2ccc(Cl)cc2)c1-c1ccc2c(c1)OCO2 | 0.66%
O=C(COc1cccc2c1CCNC2=O)NC1CCCCC1 | 0.88%
CCCOc1ccc(Oc2c(Cl)cnn(Cc3cccc4ccccc34)c2=O)cc1 | 0.08%
COC(=O)c1ccc(/C=N/NC(=O)C(=O)N2CCCCCC2)cc1 | -0.19%
COc1ccc(/C=C2\CC3(OC(C)=O)CCCN2C3)cc1 (configuration not stated) | -3.46%
O=C(O)c1c(NC(=O)N2CCCC2)sc2c1CCCC2 | -0.22%
Cc1ccccc1NC(=O)Cn1nnc(-c2ccccc2F)n1 | 1.07%
O=C(/C=C/c1ccccc1[N+](=O)[O-])OCC(=O)N1CCCC1 | 3.54%
COc1cc(OC)cc(-c2cc3ccc(F)cc3cn2)c1 | 3.13%
Clc1cccc2c1C1CC2CCN1Cc1ccccc1 (configuration not stated) | -1.68%
COc1cc(CN2CC(C)CC(C)C2)cc([N+](=O)[O-])c1O (configuration not stated) | -3.15%
COc1ccc(OC)c(-n2cc3c(=O)n(C)c(=O)n(C)c3c2)c1 | -1.87%
CCSc1nnc(-c2cc3c(s2)-c2ccccc2CC3)o1 | 2.59%
CC(CC(=O)Nc1ccccc1)n1ccnc1 (configuration not stated) | 5.72% (active)
S=C(Nc1ccccc1)Nc1ccc2ccccc2c1 | 6.41% (active)
CCOc1ccc(C(O)Cn2c(=N)n(CCN3CCCCC3)c3ccccc32)cc1 (configuration not stated) | -0.25%
N#Cc1c(NC(=O)c2ccc(N3CCOCC3)c([N+](=O)[O-])c2)sc2c1CCCC2 | -0.5%
CN(C)S(=O)(=O)c1cccc(C(=O)N/N=C\c2ccco2)c1 | 0.08%
Cc1ccc(NNC(=O)C2CCC2)cc1C | 2.28%
Cn1c(-c2ccco2)nc2cc3ccccc3cc21 | 17.4% (active)
COC(=O)C1=C(C(=O)OC)C2C=C(C(C)C)C1C(=O)C2(C)O (configuration not stated) | -1.42%
Cc1ccc(S(=O)(=O)NCCC(=O)NCc2ccc(Cl)cc2)cc1C | 2.24%

Compound | activation
CC(=O)NC(c1ccccc1)c1nc(-c2cccc(C(C)C)c2)cs1 (configuration not stated) | -2.11%
Cc1ccc(-n2c(COc3ccccc3)nnc2SCC(=O)Nc2ccc3c(c2)OCCO3)cc1 | -2.77%
Cc1ccsc1C(=O)NC1CCCCC1C (configuration not stated) | -1.43%
C#CCN([C@H](C(=O)OC)C(C)CC)S(=O)(=O)c1ccccc1Br (some centres not stated) | -3.57%
COCCCNC(=O)C[C@H]1C[C@@]2(C(=O)OC)C(=C[C@H](C(C)(C)C)O[C@@H]2C)N(Cc2ccc3c(c2)OCO3)C1=O | -1.12%
Cc1ccc(NC(=O)Cc2cccc(F)c2)c(S(=O)(=O)N2CCOCC2)c1 | -1.13%
COc1ccc2nc(SCc3ccccc3)nc(C)c2c1 | 7.19% (active)
COC(=O)c1c(-c2ccc(OC)cc2)c2c(c3c4cc(OC)ccc4n(S(=O)(=O)c4ccc(F)cc4)c13)C(=O)N(C)C2 | -2.09%
COC(=O)c1cc(S(=O)(=O)N2CCN(C(=O)C3CCCO3)CC2)cn1C (configuration not stated) | 2.12%
CN(C)CCNC(=O)c1ccc(Cl)c2cc3ccccc3nc12 | 13.5% (active)
Cc1nc2ccccc2n1CC(O)c1ccccc1 (configuration not stated) | 1.55%
Cc1cccc(NC(=S)NC(=O)c2ccc(Br)o2)c1 | 6.48% (active)
Cc1ccsc1C(=O)N/N=C/c1ccc([N+](=O)[O-])cc1 | 6.15% (active)
O=C(Cn1c(-c2ccc(Cl)cc2)noc1=O)N1CCN(c2ccccc2F)CC1 | -0.55%
O=C(NN=Cc1ccco1)C(=O)Nc1ccc(Cl)c([N+](=O)[O-])c1 | -1.72%
CCOc1ccccc1NC(=O)c1cccnc1 | -0.55%
C=CCN=C1NC(c2cccc(C(F)(F)F)c2)C(C(=O)OC)=C(C)N1C (configuration not stated) | -0.27%
COc1cccc(/C=C/C(=O)Nc2ccc3c(c2)OCCO3)c1 | 3.26%
Cc1ccc(C(=O)Nc2nnc(C3=COCCO3)o2)cc1C | 1.47%
COc1ccc(C2CC=C(C(=O)O)C(c3ccccc3F)N2S(=O)(=O)c2ccc(C)cc2)cc1OC (configuration not stated) | -1.61%
Brc1ccc2nc(N3CCCC3)sc2c1 | 9.08% (active)
COc1ccccc1C(=O)NC1CCCCN(C(C)C)C1=O (configuration not stated) | 0.55%
C[C@@H](NC(=O)c1ccccc1OCC(=O)Nc1ccc(I)cc1)C(=O)N(C)Cc1ccccc1 | -0.3%

Compound | activation
Cc1ccc(-c2cn3cc([N+](=O)[O-])ccc3n2)cc1 | 7.66% (active)
CC1(C)N=C(N)NC(Nc2ccc(Cl)cc2)=N1 | 0.62%
Cc1cc(C(F)(F)F)c(C#N)c(SCC(=O)NC2CC2)n1 | -2.02%
CC(C#N)OC(=O)c1cccnc1SCC(=O)Nc1ccc2c(c1)OCO2 (configuration not stated) | 7.41% (active)
Cc1nc2ccc(C(=O)N3CCN(C(=O)C(C)(C)C)CC3)cc2n1C1CCCC1 | -2.87%
Cc1cccc(NC(=O)/C=C/c2ccc3c(c2)OCO3)n1 | 5.86% (active)
CCOC(=O)c1c(C2CC2)csc1NC(=O)CSCc1c(C)noc1C | -3.08%
COC(=O)Cc1nnn2c1[C@H](C)[C@H](c1ccccc1Br)OCC2 | -1.44%
Cc1ccc(C(=O)Nc2ccc3c(c2)OCCO3)cc1S(=O)(=O)N1CCOCC1 | 0.29%
O=c1c2ccccc2nc2n1C(CSc1ccc(Cl)cc1)CN2 (configuration not stated) | 2.36%
Cc1cccc(C)c1NC(=O)COC(=O)c1c(C)nn(-c2ccccc2)c1C | -1.2%
COc1cc(OC)cc(-c2nc(=S)n3ccsc3n2)c1 | 1.3%
CCSC1(SCC)N=C(N)C2(C#N)C(c3ccccc3)NC(C)=CC12C#N (configuration not stated) | -0.75%
Cc1ccccc1C(=O)N[C@H](C(=O)N1CCC[C@H]1C(=O)NCc1ccccc1)C(C)C | 6.82% (active)
COC(=O)Nc1ccc(S(=O)(=O)N(C)CC(F)(F)C(F)F)cc1 | -2.07%
CC(NC(=O)COC(=O)c1ccc2ccccc2n1)c1ccccc1 (configuration not stated) | 2.13%
CCCC[C@H](C(=O)N(CC)c1ccccc1)[C@@H](O)c1ccc2ccccc2c1 | -1.18%
COC(=O)[C@]1(Cc2ccccc2)NC=C(C(=O)c2ccccc2)[C@@H]1c1cccc(OC)c1 | -0.48%
COc1ccc(-c2cc(=O)oc3cc(OCC(=O)N[C@@H](Cc4c[nH]c5ccccc45)C(=O)O)ccc23)cc1 | 4.41%
COc1ccc(-c2cc(C(=O)NC(Cc3c[nH]c4ccccc34)C(=O)O)c(C)o2)cc1OC (configuration not stated) | 6.3% (active)
Nc1nc(Nc2ccccc2F)nc(NC2CCCCC2)c1[N+](=O)[O-] | -1.49%
COC(=O)c1cc2c(c3c4ccccc4n(S(=O)(=O)c4cccc(C)c4)c13)C(=O)N(Cc1ccccc1)C2 | 1.43%
CCc1ccc2[nH]c(=O)c(Cc3ccccc3)c(O)c2c1 | 0.62%

Compound | activation
Clc1ccc(-n2c(COc3ccccc3)nnc2SCc2nc3ccccc3[nH]2)cc1 | -0.51%
COc1ccc(-c2cc(-c3nnc(SCC(=O)Nc4cccc5ccccc45)n3N)[nH]n2)cc1 | 0.47%
C=CCN1C(=O)[C@@H](CC(=O)NCCCCc2ccccc2)[C@]2(C(=O)OCC)CCCCC/C=C/12 | -0.4%
O=C(NCc1ccc(F)cc1)C1CCN(C(=O)Nc2ccc(F)cc2)CC1 | -1.57%
CC(C)c1ccc(Nc2nnc(SCC(=O)c3nnc(-c4ccccc4)o3)s2)cc1 | 6.6% (active)
Cc1ccc(CN2CCN(Cc3ccccc3-c3ccco3)CC2CCO)o1 (configuration not stated) | -0.79%
CCCCCCN1CCS(=O)(=O)N(Cc2ccc(C(F)(F)F)cc2)C(C(=O)OC)C1 (configuration not stated) | -2.04%
C=CCN1C(=O)[C@@H](CC(=O)NCC2CCCCC2)[C@]2(C(=O)OC)CCCCC=C12 | -1.65%
Cc1noc(C)c1/C=N/Nc1ccc2ccccc2n1 | 7.4% (active)
CN(CC(=O)Nc1ccc(Cl)cc1)C(=O)c1ccc(COc2ccccc2)cc1 | -1.47%
CCCNC(=O)Nc1ccc2c(c1)C(=O)N(C)[C@H]1CC[C@H](CC(=O)NCC3CCCCC3)O[C@@H]1CO2 | 1.19%
CCOC(=O)N1CCN(C(=O)C[C@@H]2C(=O)N(CCc3ccc(Cl)cc3)C3=CCCC[C@]32C(=O)OCC)CC1 | -4.47%
C[C@@H]1CN([C@@H](C)CO)C(=O)c2cccc(NC(=O)Nc3cccc4ccccc34)c2O[C@H]1CN(C)S(=O)(=O)c1ccccc1F | -1.14%
COC(=O)[C@]12C[C@H](CC(=O)NCCCN3CCCC3=O)C(=O)N(CCc3ccc(OC)c(OC)c3)C1=C[C@H](COCc1ccccc1)O[C@@H]2C | -0.83%
COc1ccc(C(=O)O/N=C(\N)c2ccccn2)cc1[N+](=O)[O-] | 6.36% (active)
Cc1ccc(NN=Nc2nc3c([nH]2)c(=O)n(C)c(=O)n3C)cc1 | 9.25% (active)
COc1cccc(/C=C(/CC(=O)Nc2ccc(N3CCOCC3)cc2)c2nc3ccccc3s2)c1 | 6.15% (active)
CC(OC(=O)Cc1ccc(F)cc1)C(=O)N1CCc2ccccc21 (configuration not stated) | -0.21%
CCCCCN1CCCCC(NC(=O)C(C)CCC)C1=O (configuration not stated) | 0.16%
CCOC(=O)[C@]12CCCC=C1N(CCCOC)C(=O)[C@@H]2CC(=O)N1CCOCC1 | -0.67%
COC(=O)[C@]12C[C@H](CC(=O)NCc3ccccc3)C(=O)N(CCC3=CCCCC3)C1=C[C@H](C(C)C)O[C@@H]2C1CC1 | -1.01%
Cc1cccc(C)c1NC(=O)C(c1cccc2ccccc12)n1c(=O)c(-c2ccco2)nc2ccccc21 (configuration not stated) | 2.42%
COc1ccc(C)cc1NC(=O)C(OC(=O)c1cccc(S(=O)(=O)N(C)c2ccccc2)c1)c1ccccc1 (configuration not stated) | 0.81%
